In experiment [1] the target is Retinoic acid receptor RXR-alpha (Homo sapiens) (UniProt P19793). The experiment in a line: ATG_RXRa_TRANS: Attagene TRANS-FACTORIAL HepG2 Assay for human Retinoid X Receptor alpha (RXRa) (AID 2283012; active means hit-call score of the fitted dose curve at least 0.9, where 1 is the maximum). In outline: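 Chimeric NR-GAL4 trans-activation in HepG2, 24 h treatment; reporter transcripts quantified by fluorescence on capillary electrophoresis, analysed for upward change from DMSO.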

Read-out in experiment [2]: E-selectin (Homo sapiens) (UniProt P16581)
Description: BSK_3C_Eselectin: BioMAP Diversity Plus: 3C Assay for Eselectin Biomarker Activity (AID 2283015).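 Further: cell surface E-selectin protein quantified by ELISA 24 h after dosing.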 As to conditions: primary human endothelial cells (HUVEC); actives raise or lower the signal. In outline:
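Human vascular endothelium from umbilical vein is exposed to test chemicals for 24 h. E-selectin levels are read by ELISA and compared with DMSO controls.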

Read-out in experiment [3]: Interleukin-1 alpha (IL1a), IL1A (gene 3552)
Description: BSK_BE3C_IL1a: BioMAP Diversity Plus: BE3C Assay for Interleukin-1 alpha (IL1a) Biomarker Activity (AID 2283016). To be noted: primary human bronchial epithelial cells; actives raise or lower the signal. In outline:
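Measured in human lung primary bronchial epithelial cells: IL-1a by ELISA at 24 h after dosing, with bidirectional fitting against DMSO.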

Read-out in experiment [4]: Monocyte Chemoattractant Protein-1 (MCP1), CCL2 (gene 6347)
The experiment in a line: BSK_3C_MCP1: BioMAP Diversity Plus: 3C Assay for Monocyte Chemoattractant Protein-1 (MCP1) Biomarker Activity (AID 2283017). As to conditions: primary human endothelial cells (HUVEC); actives raise or lower the signal. In outline: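 Endothelial cells from human umbilical vein are dosed with chemical, cultured 24 h, then assayed for MCP-1 by ELISA; both increases and decreases are modelled against DMSO controls.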

Read-out in experiment [5]: Monocyte Chemoattractant Protein-1 (MCP1), CCL2 (gene 6347)
Description: BSK_4H_MCP1: BioMAP Diversity Plus: 4H Assay for Monocyte Chemoattractant Protein-1 (MCP1) Biomarker Activity (AID 2283018). As to conditions: primary human endothelial cells (HUVEC); actives raise or lower the signal. In outline:
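Primary human umbilical vein endothelium is exposed to chemical for 24 h before MCP-1 is assayed by ELISA. Concentration-response fitted bidirectionally relative to DMSO.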

Read-out in experiment [6]: Human Leukocyte Antigen - DR isotype (HLADR), HLA-DRA (gene 3122)
Description: BSK_3C_HLADR: BioMAP Diversity Plus: 3C Assay for Human Leukocyte Antigen - DR isotype (HLADR) Biomarker Activity (AID 2283019).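 Further: ELISA of cell-surface HLA-DR on HUVEC 24 h after dosing.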 As to conditions: primary human endothelial cells (HUVEC); actives raise or lower the signal. Summed up: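 Endothelial cells from human umbilical vein are treated with test chemical; after 24 h, HLA-DR levels are measured by ELISA. Data are fitted in both directions using DMSO as the baseline.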

Read-out in experiment [7]: Interleukin-8 (IL8), CXCL8 (gene 3576)
Description: BSK_3C_IL8: BioMAP Diversity Plus: 3C Assay for Interleukin-8 (IL8) Biomarker Activity (AID 2283020). To be noted: primary human endothelial cells (HUVEC); actives raise or lower the signal. Summed up:
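Using DMSO-treated wells as the baseline, bidirectional curve fitting was applied to ELISA-measured IL-8 from human umbilical vein endothelial cultures sampled 24 h after compound addition.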

Read-out in experiment [8]: Monokine induced gamma interferon (MIG), CXCL9 (gene 4283)
Description: BSK_3C_MIG: BioMAP Diversity Plus: 3C Assay for Monokine induced gamma interferon (MIG) Biomarker Activity (AID 2283021). As to conditions: primary human endothelial cells (HUVEC); actives raise or lower the signal. In outline:
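ELISA-measured MIG in dosed HUVEC 3C cultures at 24 h, analysed by bidirectional fitting with DMSO defining baseline activity.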

Experiment [9] in a line: BSK_3C_SRB: Viability Assessment in the BioMAP Diversity Plus: 3C Assay (AID 2283023).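 Further: fitted both ways against DMSO so a hit may be signal rise or drop.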 As to conditions: primary human endothelial cells (HUVEC). In outline: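 Cells were dosed with chemical, cultured 24 h, fixed with 10% TCA, stained with 0.1% SRB and read at 560 nm. Human umbilical vein endothelium was used; DMSO served as negative control and baseline.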
Read-out in experiment [10]: Matrix Metallopeptidase 1 (MMP1), MMP1 (gene 4312)
The experiment in a line: BSK_BE3C_MMP1: BioMAP Diversity Plus: BE3C Assay for Matrix Metallopeptidase 1 (MMP1) Biomarker Activity (AID 2283024). As to conditions: primary human bronchial epithelial cells; actives raise or lower the signal. Summed up: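 In this multiplexed primary-cell system, human bronchial epithelium received chemicals for 24 h before an ELISA for MMP1. Values reflect bidirectional fits normalised to the DMSO baseline.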

Experiment [11] can be described thus: BSK_3C_Vis: BioMAP Diversity Plus: 3C Assay for Morphology Visualization (AID 2283025).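 Further: fitted both ways so gain or loss versus DMSO counts.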 As to conditions: primary human endothelial cells (HUVEC). Summed up: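 Light-microscopy morphology readout, 24 h exposure, human primary umbilical vein endothelium; analysed relative to DMSO with bidirectional fitting.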
Read-out in experiment [12]: Pselectin, SELP (gene 6403)
The experiment in a line: BSK_4H_Pselectin: BioMAP Diversity Plus: 4H Assay for Pselectin Biomarker Activity (AID 2283026). To be noted: primary human endothelial cells (HUVEC); actives raise or lower the signal. Summed up:
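Bidirectional fits against DMSO gave the endpoint. Cells: primary human umbilical vein endothelium, chemical-treated for 24 h before ELISA detection of P-selectin.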

The nature of experiment [13]: BSK_4H_SRB: Viability Assessment in the BioMAP Diversity Plus: 4H Assay (AID 2283027).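 Further: cells exposed to compound for 24 h before staining.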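 On AC50: curves fitted both ways versus DMSO so AC50 may be loss or gain.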 As to conditions: primary human endothelial cells (HUVEC). Summed up:
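Cytotoxicity read-out in primary human endothelial cells: after 24 h compound exposure, cells were TCA-fixed (10%), stained with 0.1% SRB and absorbance taken at 560 nm. Values fitted in both directions relative to DMSO.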

Read-out in experiment [14]: Thrombomodulin, THBD (gene 7056)
The experiment in a line: BSK_3C_Thrombomodulin: BioMAP Diversity Plus: 3C Assay for Thrombomodulin Biomarker Activity (AID 2283029). To be noted: primary human endothelial cells (HUVEC); actives raise or lower the signal. Summed up: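 In a multiplexed primary-cell system, human umbilical vein endothelium received chemical and was assayed 24 h later for thrombomodulin by ELISA. Parallel cultures were SRB-stained (0.1% SRB after 10% TCA fixation, read at 560 nm) to flag cytotoxicity.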

Read-out in experiment [15]: Urokinase-type plasminogen activator receptor (uPAR), PLAUR (gene 5329)
Description: BSK_4H_uPAR: BioMAP Diversity Plus: 4H Assay for Urokinase-type plasminogen activator receptor (uPAR) Biomarker Activity (AID 2283030). As to conditions: primary human endothelial cells (HUVEC); actives raise or lower the signal. Summed up: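 Chemicals are dosed onto human vascular endothelial primary cells (umbilical vein). After 24 h, uPAR is read by ELISA. Gain or loss of signal is fitted relative to DMSO.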

Read-out in experiment [16]: Vascular endothelial growth factor receptor 2 (Homo sapiens) (UniProt P35968)
Description: BSK_4H_VEGFRII: BioMAP Diversity Plus: 4H Assay for Vascular endothelial growth factor receptor 2 (VEGFR2) Biomarker Activity (AID 2283031). To be noted: primary human endothelial cells (HUVEC); actives raise or lower the signal. In outline:
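VEGFRII levels on human vascular endothelial primary cells were determined by ELISA at 24 hours post-dosing, with gain- or loss-of-signal fitted against DMSO controls.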

In experiment [17] the target is human Retinoid X Receptor beta (RXRb), RXRB (gene 6257) (UniProt P28702). Description: ATG_RXRb_TRANS: Attagene TRANS-FACTORIAL HepG2 Assay for human Retinoid X Receptor beta (RXRb) (AID 2283013; active means hit-call score of the fitted dose curve at least 0.9, where 1 is the maximum). In outline:
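After a 24 h incubation with test chemical, transfected HepG2 cells carrying NR-Gal4 fusions and GAL4-UAS reporter transcription units yield RNA whose reporter cDNA is FAM-labelled, HpaI-cut and sized by capillary electrophoresis; increases over DMSO are scored.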

Experiment [18] can be described thus: BSK_BE3C_SRB: Viability Assessment in the BioMAP Diversity Plus: BE3C Assay (AID 2283028). As to conditions: primary human bronchial epithelial cells. Summed up: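 Overt cytotoxicity was assessed as total protein in confluent human primary bronchial epithelial cultures 24 h after chemical addition, using 0.1% sulforhodamine B staining read at 560 nm.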
The target in experiment [19] is human Vitamin D Receptor (VDR), VDR (gene 7421) (UniProt P11473). The experiment in a line: ATG_VDR_TRANS: Attagene TRANS-FACTORIAL HepG2 Assay for human Vitamin D Receptor (VDR) (AID 2283022; active means hit-call score of the fitted dose curve at least 0.9, where 1 is the maximum). Summed up:
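Fluorescence of labelled reporter cDNA fragments, resolved by capillary electrophoresis, gives mRNA induction after 24 h treatment of HepG2 cells carrying transfected Gal4-fusion reporter units. Activity is fitted in the positive direction with DMSO as baseline.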

The values below come from PubChem BioAssay (EPA / NIEHS).

Records with an inconclusive call do not appear. Calls of active or inactive are those of the source. How the source made its calls, unless noted: active means hit-call score of the fitted dose curve at least 0.9, where 1 is the maximum; inactive means score below 0.9.

Retinoic acid receptor RXR-alpha (Homo sapiens), sequence (P19793 whole entry, looked up, the tested form may be a part): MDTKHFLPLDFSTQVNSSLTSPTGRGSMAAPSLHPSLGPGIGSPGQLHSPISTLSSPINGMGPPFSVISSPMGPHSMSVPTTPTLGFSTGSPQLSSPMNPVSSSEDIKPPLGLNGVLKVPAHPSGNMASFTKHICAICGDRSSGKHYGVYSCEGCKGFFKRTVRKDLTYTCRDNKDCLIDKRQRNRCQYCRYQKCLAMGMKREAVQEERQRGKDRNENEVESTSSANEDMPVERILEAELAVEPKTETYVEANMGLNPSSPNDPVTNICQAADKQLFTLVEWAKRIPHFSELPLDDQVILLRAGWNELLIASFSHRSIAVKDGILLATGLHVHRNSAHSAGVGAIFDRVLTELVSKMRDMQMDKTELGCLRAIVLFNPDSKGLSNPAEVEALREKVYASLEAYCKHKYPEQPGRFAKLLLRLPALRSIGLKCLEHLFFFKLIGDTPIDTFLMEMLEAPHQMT
human Retinoid X Receptor beta (RXRb), RXRB (gene 6257), sequence (P28702 whole entry, looked up, the tested form may be a part): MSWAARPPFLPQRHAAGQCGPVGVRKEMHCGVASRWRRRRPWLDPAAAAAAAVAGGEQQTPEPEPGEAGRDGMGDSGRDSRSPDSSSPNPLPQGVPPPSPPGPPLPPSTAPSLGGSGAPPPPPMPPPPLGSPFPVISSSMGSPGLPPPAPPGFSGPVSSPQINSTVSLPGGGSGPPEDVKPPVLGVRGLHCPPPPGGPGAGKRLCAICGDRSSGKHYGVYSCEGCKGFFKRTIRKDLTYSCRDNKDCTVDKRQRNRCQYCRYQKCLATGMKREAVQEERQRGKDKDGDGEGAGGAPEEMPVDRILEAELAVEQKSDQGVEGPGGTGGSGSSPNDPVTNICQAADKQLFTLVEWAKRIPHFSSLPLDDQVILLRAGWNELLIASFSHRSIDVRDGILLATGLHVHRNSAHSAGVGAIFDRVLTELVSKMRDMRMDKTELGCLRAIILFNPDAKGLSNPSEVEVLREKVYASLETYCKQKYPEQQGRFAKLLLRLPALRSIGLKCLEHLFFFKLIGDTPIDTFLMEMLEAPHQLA
E-selectin (Homo sapiens), sequence (P16581 whole entry, looked up): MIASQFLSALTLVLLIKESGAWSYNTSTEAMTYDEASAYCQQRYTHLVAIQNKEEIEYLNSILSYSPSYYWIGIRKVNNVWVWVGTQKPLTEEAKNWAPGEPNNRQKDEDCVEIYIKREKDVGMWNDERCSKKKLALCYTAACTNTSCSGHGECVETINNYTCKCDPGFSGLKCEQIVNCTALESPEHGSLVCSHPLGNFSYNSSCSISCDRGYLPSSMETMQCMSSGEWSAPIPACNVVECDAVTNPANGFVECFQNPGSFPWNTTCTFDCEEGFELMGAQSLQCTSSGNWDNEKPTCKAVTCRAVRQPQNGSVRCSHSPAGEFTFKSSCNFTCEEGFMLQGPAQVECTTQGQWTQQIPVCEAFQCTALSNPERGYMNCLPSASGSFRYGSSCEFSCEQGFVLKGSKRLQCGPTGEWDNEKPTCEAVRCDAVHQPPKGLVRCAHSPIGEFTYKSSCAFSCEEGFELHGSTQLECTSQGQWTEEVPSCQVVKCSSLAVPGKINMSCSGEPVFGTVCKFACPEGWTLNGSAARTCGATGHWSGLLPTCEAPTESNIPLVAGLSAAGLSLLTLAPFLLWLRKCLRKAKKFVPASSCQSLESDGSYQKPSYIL
human Vitamin D Receptor (VDR), VDR (gene 7421), sequence (P11473 whole entry, looked up, the tested form may be a part): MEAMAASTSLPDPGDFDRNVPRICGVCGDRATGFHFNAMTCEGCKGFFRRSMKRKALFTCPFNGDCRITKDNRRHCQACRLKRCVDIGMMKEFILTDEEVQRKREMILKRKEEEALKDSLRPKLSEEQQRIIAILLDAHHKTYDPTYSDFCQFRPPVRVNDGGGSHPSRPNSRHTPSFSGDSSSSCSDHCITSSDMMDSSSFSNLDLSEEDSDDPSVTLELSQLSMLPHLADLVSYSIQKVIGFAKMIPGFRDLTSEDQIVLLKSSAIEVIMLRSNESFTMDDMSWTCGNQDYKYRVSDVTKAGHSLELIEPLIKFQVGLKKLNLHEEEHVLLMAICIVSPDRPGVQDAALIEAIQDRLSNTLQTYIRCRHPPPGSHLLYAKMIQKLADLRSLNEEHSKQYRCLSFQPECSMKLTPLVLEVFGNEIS

For `Clc1cc(Cl)c(Cl)cc1Cl`, the call in [1], in experiment [2], in [3], in [4], in experiment [5] and in experiment [6] was inactive. The result in experiment [7], in [8], in [9], in experiment [10], in [11] and in [12] was inactive. The result in experiment [13], in experiment [14], in experiment [15] and in [16] was inactive.

On to `CC(=O)C(C)=CC1C(C)=CCCC1(C)C` (stereo not drawn), for which the molecule was called inactive in [1], in [2], in experiment [3], in experiment [4], in experiment [5] and in [7]. The result in experiment [8], in experiment [9], in [10], in experiment [11], in experiment [12] and in experiment [13] was inactive. Also, the result in [14], in experiment [15] and in [16] was inactive. The AC50 in [17] was 27.9 µM (active).

For the molecule `COc1cc(C=O)ccc1O`, the call in experiment [1], in [17], in [2], in experiment [3], in [4] and in [5] was inactive. Also, the outcome in experiment [7], in experiment [8], in experiment [9], in experiment [10], in experiment [11] and in experiment [12] was inactive. In addition, the outcome in [13], in [14], in experiment [15] and in experiment [16] was inactive.

Turning to `CCOC(=O)CCC(=O)OCC`, the outcome in experiment [1], in experiment [2], in experiment [3], in experiment [4], in experiment [5] and in experiment [7] was inactive. The result in experiment [8], in [9], in experiment [10], in experiment [11], in [12] and in experiment [13] was inactive. The outcome in experiment [14], in experiment [15] and in experiment [16] was inactive.

With `FC(F)(F)C(F)(F)C(F)(F)C(F)(F)C(F)(F)C(F)(F)CCI`, the outcome in [1], in experiment [17], in experiment [2], in experiment [3], in experiment [4] and in [5] was inactive. The outcome in experiment [7], in experiment [8], in [9], in experiment [10], in [11] and in experiment [12] was inactive. The outcome in experiment [13], in experiment [14], in [15] and in [16] was inactive.

Take `NCC1(Cc2noc(=O)[nH]2)CCCCC1`: the molecule was classed as inactive in [1], in [2], in [3], in experiment [4], in experiment [5] and in [6]. Also, the result in [7], in [8], in experiment [9], in experiment [10], in experiment [11] and in experiment [12] was inactive. Moreover, the result in [13], in [18], in experiment [14], in experiment [15] and in experiment [16] was inactive.

Take `NC(=O)Cn1c(=O)cc(CCN2CCN(c3nccc4sccc34)CC2)c2ccc(F)cc21`: the molecule was classed as inactive in experiment [1], in [2], in experiment [3], in [4], in [5] and in [6]. For the same molecule, the outcome in [7], in [8], in experiment [19], in [10], in experiment [11] and in experiment [14] was inactive. Moreover, the outcome in experiment [16] was inactive. The AC50 in [12] was 3.25 µM (active); in experiment [13] it was 3.97 µM (active); in [15], 0.496 µM (active).

Regarding `CC(=O)OC/C=C(\C)CCC=C(C)C`, the result in experiment [1], in [17], in experiment [2], in experiment [3], in [4] and in experiment [5] was inactive. Further, the result in experiment [7], in experiment [8], in experiment [9], in [10], in [11] and in experiment [12] was inactive. Moreover, the outcome in experiment [13], in [14], in experiment [15] and in experiment [16] was inactive.
